{
  "source": "paper PMC7862700",
  "about": "“An all-to-all approach to the identification of sequence-specific readers for epigenetic DNA modifications on cytosine”",
  "assay_in_all_cases": "DAPPL (digital affinity profiling via proximity ligation, sequencing); 10 mM Tris-HCl pH 7.5, 50 mM NaCl, 1 mM DTT, 4% glycerol, room temperature, 30 min; GST-TFs on glutathione beads, 16-mer random dsDNA library, 0.1% formaldehyde crosslink after washing; high values mean tight binding",
  "settings_in_all_cases": "protein: recombinant; tags: N-terminal GST; dsDNA, one strand shown",
  "key": {"ELF4": {"target": "ELF4 (Homo sapiens, UniProt Q99607 1-663)", "sequence (Q99607 whole entry, the tested form may be a part)": "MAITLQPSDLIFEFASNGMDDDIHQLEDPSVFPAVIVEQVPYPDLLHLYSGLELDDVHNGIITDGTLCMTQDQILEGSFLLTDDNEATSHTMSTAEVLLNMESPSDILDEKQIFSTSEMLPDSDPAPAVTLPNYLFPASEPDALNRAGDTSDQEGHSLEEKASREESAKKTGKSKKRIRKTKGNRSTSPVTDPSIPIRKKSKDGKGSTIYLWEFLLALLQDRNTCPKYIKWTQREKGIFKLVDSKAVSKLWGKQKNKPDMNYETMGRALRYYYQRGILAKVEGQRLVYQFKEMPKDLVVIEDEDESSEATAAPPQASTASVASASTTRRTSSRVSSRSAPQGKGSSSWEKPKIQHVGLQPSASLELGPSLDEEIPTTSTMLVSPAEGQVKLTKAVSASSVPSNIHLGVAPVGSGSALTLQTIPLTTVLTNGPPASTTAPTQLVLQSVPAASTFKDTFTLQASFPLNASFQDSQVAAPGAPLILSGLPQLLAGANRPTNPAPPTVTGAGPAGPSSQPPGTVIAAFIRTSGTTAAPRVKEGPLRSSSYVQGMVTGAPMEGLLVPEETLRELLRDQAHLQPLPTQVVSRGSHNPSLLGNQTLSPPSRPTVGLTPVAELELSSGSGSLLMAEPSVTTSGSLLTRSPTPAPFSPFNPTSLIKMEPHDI", "outline": "(§1)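 GST fusions of human transcription factors were expressed in yeast and captured with glutathione beads. Once given DNA barcodes and pooled alongside a tag-only sample, they were incubated for 30 min at room temperature with 200 nmole of a random double-stranded 16-mer DNA library in Tris/NaCl/DTT/glycerol buffer, then washed, crosslinked (0.1% formaldehyde), proximity-ligated, PCR-amplified and sequenced on an Illumina NextSeq500. The binding signal of each hexamer is its read frequency for a factor divided by its frequency for the tag-only sample.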"}, "ELK4": {"target": "T1, ELK4 (Homo sapiens, UniProt P28324-2 1-405)", "T1 sequence": "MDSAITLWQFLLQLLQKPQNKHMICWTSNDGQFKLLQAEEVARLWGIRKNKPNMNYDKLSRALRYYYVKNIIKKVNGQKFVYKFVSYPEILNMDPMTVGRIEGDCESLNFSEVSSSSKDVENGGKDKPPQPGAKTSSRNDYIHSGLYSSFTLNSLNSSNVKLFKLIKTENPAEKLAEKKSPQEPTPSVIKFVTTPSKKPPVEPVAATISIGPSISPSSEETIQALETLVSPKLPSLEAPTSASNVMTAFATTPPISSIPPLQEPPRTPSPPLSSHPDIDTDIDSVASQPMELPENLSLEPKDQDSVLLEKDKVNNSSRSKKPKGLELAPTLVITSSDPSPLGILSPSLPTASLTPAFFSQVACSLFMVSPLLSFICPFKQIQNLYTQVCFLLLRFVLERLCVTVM", "outline": "as §1"}, "ELF3": {"target": "T2, ELF3 (Homo sapiens, UniProt P78545 1-371)", "T2 sequence": "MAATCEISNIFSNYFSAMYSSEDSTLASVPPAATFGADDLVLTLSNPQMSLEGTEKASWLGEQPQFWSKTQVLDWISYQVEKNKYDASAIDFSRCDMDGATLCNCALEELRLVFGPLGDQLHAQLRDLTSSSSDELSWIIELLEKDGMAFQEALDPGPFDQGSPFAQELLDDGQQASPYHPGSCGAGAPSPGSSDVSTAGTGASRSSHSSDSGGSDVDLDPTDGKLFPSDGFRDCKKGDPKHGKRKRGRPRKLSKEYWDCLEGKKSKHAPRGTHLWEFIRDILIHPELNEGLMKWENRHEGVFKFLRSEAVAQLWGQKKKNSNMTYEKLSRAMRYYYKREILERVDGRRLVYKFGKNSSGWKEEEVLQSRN", "outline": "as §1"}, "ETV1": {"target": "ETV1 (Homo sapiens, UniProt P50549 1-477)", "sequence (P50549 whole entry)": "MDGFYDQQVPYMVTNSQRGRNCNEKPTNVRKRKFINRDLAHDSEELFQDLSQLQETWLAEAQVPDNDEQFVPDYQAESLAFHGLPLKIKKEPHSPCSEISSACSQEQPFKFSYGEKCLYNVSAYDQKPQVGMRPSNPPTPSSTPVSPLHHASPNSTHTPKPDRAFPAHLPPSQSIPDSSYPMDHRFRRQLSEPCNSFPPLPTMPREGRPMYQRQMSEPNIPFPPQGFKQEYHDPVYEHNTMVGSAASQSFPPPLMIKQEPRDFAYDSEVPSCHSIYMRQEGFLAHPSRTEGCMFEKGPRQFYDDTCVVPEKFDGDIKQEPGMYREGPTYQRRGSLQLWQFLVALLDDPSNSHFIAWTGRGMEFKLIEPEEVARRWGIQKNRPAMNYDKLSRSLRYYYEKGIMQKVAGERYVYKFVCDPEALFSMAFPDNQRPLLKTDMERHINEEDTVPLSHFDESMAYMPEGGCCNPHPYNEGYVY", "outline": "as §1"}, "ERF": {"target": "T3, ERF (Homo sapiens, UniProt P50548 1-548)", "T3 sequence": "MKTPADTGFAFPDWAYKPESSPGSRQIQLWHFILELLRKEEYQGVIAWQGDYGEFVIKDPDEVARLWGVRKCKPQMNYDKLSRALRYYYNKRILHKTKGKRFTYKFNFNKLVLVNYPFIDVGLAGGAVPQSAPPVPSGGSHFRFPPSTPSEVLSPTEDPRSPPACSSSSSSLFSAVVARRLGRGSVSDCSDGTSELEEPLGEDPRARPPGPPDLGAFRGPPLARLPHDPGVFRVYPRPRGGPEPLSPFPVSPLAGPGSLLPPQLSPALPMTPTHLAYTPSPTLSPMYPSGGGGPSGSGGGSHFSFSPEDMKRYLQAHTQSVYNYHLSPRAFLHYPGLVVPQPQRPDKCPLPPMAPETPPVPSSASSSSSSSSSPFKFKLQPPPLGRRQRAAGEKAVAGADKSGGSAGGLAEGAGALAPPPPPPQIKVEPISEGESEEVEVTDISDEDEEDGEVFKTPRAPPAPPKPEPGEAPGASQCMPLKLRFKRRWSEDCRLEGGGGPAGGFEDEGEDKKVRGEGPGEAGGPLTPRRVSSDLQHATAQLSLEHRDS", "outline": "as §1"}, "ETV3L": {"target": "T4, ETV3L (Homo sapiens, UniProt Q6ZN32 1-361)", "T4 sequence": "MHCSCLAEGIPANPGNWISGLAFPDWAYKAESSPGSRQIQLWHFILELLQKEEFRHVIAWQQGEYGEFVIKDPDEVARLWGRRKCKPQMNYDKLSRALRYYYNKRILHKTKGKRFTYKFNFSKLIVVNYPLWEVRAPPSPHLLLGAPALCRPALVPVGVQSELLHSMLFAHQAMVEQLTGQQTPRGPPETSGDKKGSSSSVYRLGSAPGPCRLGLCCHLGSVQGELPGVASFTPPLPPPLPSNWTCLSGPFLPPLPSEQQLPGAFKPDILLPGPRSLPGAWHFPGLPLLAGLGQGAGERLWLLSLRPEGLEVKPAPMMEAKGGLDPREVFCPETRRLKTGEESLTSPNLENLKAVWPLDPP", "outline": "as §1"}, "ETS2": {"target": "T5, ETS2 (Homo sapiens, UniProt P15036 1-469)", "T5 sequence": "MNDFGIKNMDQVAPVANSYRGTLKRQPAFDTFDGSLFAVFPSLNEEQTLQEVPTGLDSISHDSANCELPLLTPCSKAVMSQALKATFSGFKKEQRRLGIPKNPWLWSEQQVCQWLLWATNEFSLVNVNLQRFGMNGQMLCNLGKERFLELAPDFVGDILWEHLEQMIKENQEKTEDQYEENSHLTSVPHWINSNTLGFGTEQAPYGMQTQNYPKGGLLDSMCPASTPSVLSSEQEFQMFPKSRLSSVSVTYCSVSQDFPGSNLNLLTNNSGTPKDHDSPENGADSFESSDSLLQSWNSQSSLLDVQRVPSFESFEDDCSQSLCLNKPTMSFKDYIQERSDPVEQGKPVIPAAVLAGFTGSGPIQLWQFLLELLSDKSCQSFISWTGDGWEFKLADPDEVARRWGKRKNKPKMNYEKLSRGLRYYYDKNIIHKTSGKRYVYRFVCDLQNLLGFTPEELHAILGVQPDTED", "outline": "as §1"}, "SPDEF": {"target": "T6, SPDEF (Homo sapiens, UniProt O95238 1-335)", "T6 sequence": "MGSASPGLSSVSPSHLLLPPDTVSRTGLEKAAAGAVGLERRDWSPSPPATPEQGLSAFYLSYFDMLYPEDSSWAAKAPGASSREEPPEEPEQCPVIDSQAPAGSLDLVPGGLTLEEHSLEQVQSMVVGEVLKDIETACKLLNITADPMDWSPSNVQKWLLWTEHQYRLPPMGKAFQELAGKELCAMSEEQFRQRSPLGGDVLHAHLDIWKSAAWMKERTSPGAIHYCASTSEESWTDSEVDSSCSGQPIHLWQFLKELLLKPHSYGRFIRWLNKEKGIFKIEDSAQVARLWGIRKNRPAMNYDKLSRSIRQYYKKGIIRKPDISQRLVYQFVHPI", "outline": "as §1"}, "ETV3": {"target": "T7, ETV3 (Homo sapiens, UniProt P41162-2 1-143)", "T7 sequence": "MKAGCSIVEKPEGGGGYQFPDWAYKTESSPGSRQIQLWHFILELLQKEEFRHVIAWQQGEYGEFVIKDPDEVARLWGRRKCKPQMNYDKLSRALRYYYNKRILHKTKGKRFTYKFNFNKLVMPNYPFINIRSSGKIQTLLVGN", "outline": "as §1"}, "ETV6": {"target": "ETV6 (Homo sapiens, UniProt P41212 1-452)", "sequence (P41212 whole entry)": "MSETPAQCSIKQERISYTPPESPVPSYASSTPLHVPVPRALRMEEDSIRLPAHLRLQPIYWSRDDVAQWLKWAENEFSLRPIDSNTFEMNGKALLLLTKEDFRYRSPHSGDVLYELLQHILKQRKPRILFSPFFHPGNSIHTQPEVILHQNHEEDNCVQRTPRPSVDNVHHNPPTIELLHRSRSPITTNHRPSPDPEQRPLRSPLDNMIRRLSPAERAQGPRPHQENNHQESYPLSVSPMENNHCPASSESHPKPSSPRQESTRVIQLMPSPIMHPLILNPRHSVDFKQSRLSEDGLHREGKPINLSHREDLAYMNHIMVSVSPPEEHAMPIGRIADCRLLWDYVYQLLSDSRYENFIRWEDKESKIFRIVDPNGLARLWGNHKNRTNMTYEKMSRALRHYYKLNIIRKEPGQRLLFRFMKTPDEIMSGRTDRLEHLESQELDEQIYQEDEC", "outline": "as §1"}},
  "data": [
    {"sequence": "CAGCCC", "values": [
      {"measurement": "binding signal", "setting": "ELF4", "result": "1.06 fold enrichment (6-mer frequency, TF over GST control)"},
      {"measurement": "binding signal", "setting": "ELK4", "result": "1.19 fold enrichment (6-mer frequency, TF over GST control)"},
      {"measurement": "binding signal", "setting": "ELF3", "result": "1.35 fold enrichment (6-mer frequency, TF over GST control)"},
      {"measurement": "binding signal", "setting": "ETV1", "result": "1.01 fold enrichment (6-mer frequency, TF over GST control)"},
      {"measurement": "binding signal", "setting": "ERF", "result": "1.08 fold enrichment (6-mer frequency, TF over GST control)"},
      {"measurement": "binding signal", "setting": "ETV3L", "result": "1.07 fold enrichment (6-mer frequency, TF over GST control)"},
      {"measurement": "binding signal", "setting": "ETS2", "result": "1.13 fold enrichment (6-mer frequency, TF over GST control)"},
      {"measurement": "binding signal", "setting": "SPDEF", "result": "1.02 fold enrichment (6-mer frequency, TF over GST control)"},
      {"measurement": "binding signal", "setting": "ETV3", "result": "1.05 fold enrichment (6-mer frequency, TF over GST control)"},
      {"measurement": "binding signal", "setting": "ETV6", "result": "1.12 fold enrichment (6-mer frequency, TF over GST control)"}
    ]}
  ]
}
